Compounds with a hit are over-represented: about 4% of the library has one in this group of screens.
LMP1 NFkB inh – EBV LMP1-driven NF-kappaB luciferase reporter inhibitors, primary screen, cell-based, luminescence, single point; LMP1-induced NF-kappaB luciferase reporter cells; inhibition, % at 12.5 µM; hit rate 0.69% among 350,000; AID 504558, 2011; in the data active = inhibition above about 41%;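 also: 0% = neutral control wells and 100% = reference inhibitor control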
Peg3 promoter – Peg3 promoter-driven luciferase inhibitors, primary screen, cell-based, HeLa, luciferase luminescence | HeLa PEG-Prom luciferase reporter, overnight | inhibition, % at 20 µM | hit rate 1.7% among 360,000 | AID 588405, 2011;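 active = inhibition of at least 50% at 20 µM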
TRPM1 prom inh – inhibitors of MITF-dependent TRPM1 promoter reporter, primary screen, cell-based, SK-MEL-5, single point, luciferase. SK-MEL-5 TRPM1 promoter luciferase, 24 h. inhibition, % at 12.5 µM. hit rate 0.83% among 330,000. AID 488899, 2010;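 active = mean inhibition across replicates of 60% or more, whatever share of single replicates reaches that level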
HIF-2a inh – HIF-2a reporter inhibitors, primary screen, luminescence, 786-0 RCC cells; AID 624352, 2012; 786-0 RCC cells HIF-2a reporter, luciferase luminescence, overnight; inhibition, % at 18.8 µM; hit rate 0.72% among 360,000;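 active = inhibition of the luminescence signal of 40% or more relative to plate controls, in a single-dose primary screen at 18.75 µM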
TROY NFkB inh – inhibitors of TROY-driven NF-kB signaling, primary screen, Q293 LMP1-TROYcd cells, NF-kB luciferase, uHTS; Q293 LMP1-TROYcd NF-kB luciferase reporter, 4 h; inhibition, % at 10 µM; hit rate 0.98% among 360,000;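 active = compounds whose plate-normalised and pattern-corrected inhibition of the luciferase reporter signal at the single screening dose is 50% or more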
TWEAK Fn14 block – inhibitors of TWEAK-Fn14 signaling, primary screen, luciferase reporter cells, uHTS. inhibition, % at 10 µM. TWEAK-stimulated Fn14 reporter cells, luciferase luminescence, 8 h. hit rate 2% among 360,000. AID 1159606, 2016; in the data active = inhibition above about 50%
Numbers without * were called inactive.

What do the screens show for `CC(=O)Oc1ccc(C(=O)Nc2ccc(S(=O)(=O)NCC3CCCO3)cc2)cc1` (stereo not given)?
LMP1 NFkB inh: -3; Peg3 promoter: 4; TRPM1 prom inh: 9; HIF-2a inh: 26; TROY NFkB inh: 51*; TWEAK Fn14 block: 42

How did O=[N+]([O-])c1ccc(N2CCN(Cc3ccccc3)CC2)s1 do in these assays?
LMP1 NFkB inh: -2; Peg3 promoter: -1; TRPM1 prom inh: -10; HIF-2a inh: 9; TROY NFkB inh: -7; TWEAK Fn14 block: 12

How did C[C@H]1CN([C@@H](C)CO)C(=O)CCCn2nncc2CO[C@@H]1CN(C)C(=O)c1ccncc1 do in these assays?
LMP1 NFkB inh: 1; Peg3 promoter: -9; HIF-2a inh: -7; TROY NFkB inh: -11; TWEAK Fn14 block: 24

Results for CN(C)S(=O)(=O)N1CCN(S(=O)(=O)c2ccc3ccccc3c2)CC1 ?
LMP1 NFkB inh: 8; Peg3 promoter: 26; TRPM1 prom inh: 12; HIF-2a inh: 7; TROY NFkB inh: -7; TWEAK Fn14 block: -6

How did Cc1nn(C)c(C)c1/C=C(/C(=O)C(C)(C)C)n1cncn1 do in these assays?
LMP1 NFkB inh: -3; Peg3 promoter: 8; TRPM1 prom inh: 9; HIF-2a inh: 19; TROY NFkB inh: -4; TWEAK Fn14 block: 12

Results for O=C(Nc1ccc(Cl)c(S(=O)(=O)N2CCOCC2)c1)[C@@H]1CCCN1C(=O)c1cccs1 ?
LMP1 NFkB inh: -1; Peg3 promoter: 6; TRPM1 prom inh: -8; HIF-2a inh: 9; TROY NFkB inh: -2; TWEAK Fn14 block: 4

Results for CCC(Oc1ccccc1)C(=O)NC1CCSC1=O (stereo not given) ?
LMP1 NFkB inh: 66*; Peg3 promoter: -2; TRPM1 prom inh: 0; HIF-2a inh: 12; TROY NFkB inh: -3; TWEAK Fn14 block: -4

How did O=C(NC1CCOCC1)C1CCC(=O)N(CCc2ccc(Cl)cc2)C1 (stereo not given) do in these assays?
LMP1 NFkB inh: -8; Peg3 promoter: -1; TRPM1 prom inh: -2; HIF-2a inh: 4; TROY NFkB inh: 14; TWEAK Fn14 block: -3

What do the screens show for `COc1cccc(Nc2nc(C(N)Cc3ccc(C(F)(F)F)cc3)cs2)n1` (stereo not given)?
Peg3 promoter: 100*; HIF-2a inh: 13; TROY NFkB inh: -16; TWEAK Fn14 block: -28

What do the screens show for `CC1(c2ccccc2)NC(=O)N(CC(=O)Nc2ccccc2C(=O)N2CCCCC2)C1=O` (stereo not given)?
LMP1 NFkB inh: 2; Peg3 promoter: 18; TRPM1 prom inh: 0; HIF-2a inh: 12; TROY NFkB inh: 3; TWEAK Fn14 block: 9

What do the screens show for `CCOC(=O)C(=CNc1ccc2c(c1)CCN2C(C)=O)C(=O)OCC`?
LMP1 NFkB inh: 49*; Peg3 promoter: -61; TRPM1 prom inh: 13; HIF-2a inh: -136; TROY NFkB inh: 47; TWEAK Fn14 block: 19

What do the screens show for `CC(C)n1c(SCC(=O)NC2CC2)nnc1C1CC1`?
LMP1 NFkB inh: 5; Peg3 promoter: -11; TRPM1 prom inh: 4; HIF-2a inh: 7; TROY NFkB inh: 0; TWEAK Fn14 block: -4

How did O=C1C=C(C2CCCCC2)C(=O)c2ccccc21 do in these assays?
LMP1 NFkB inh: -9; Peg3 promoter: 12; TRPM1 prom inh: 44; HIF-2a inh: 1; TROY NFkB inh: -2; TWEAK Fn14 block: 38

Results for O=S(=O)(CCSc1ccccn1)c1nc2ccccc2s1 ?
LMP1 NFkB inh: -1; Peg3 promoter: 60*; TRPM1 prom inh: 11; HIF-2a inh: 17; TROY NFkB inh: 34; TWEAK Fn14 block: 61*

How did Cn1nc(C(=O)Nc2ccc(Cl)c(S(=O)(=O)N3CCOCC3)c2)c2ccccc2c1=O do in these assays?
LMP1 NFkB inh: 2; Peg3 promoter: 53*; TRPM1 prom inh: -15; HIF-2a inh: 4; TROY NFkB inh: -3; TWEAK Fn14 block: 13

Results for CCCCNC(=O)C1(C)CCCCN1C(=O)c1c(C)noc1C (stereo not given) ?
Peg3 promoter: -7; HIF-2a inh: 1; TROY NFkB inh: 1; TWEAK Fn14 block: 0

Screens (PubChem)
